Screening data: PubChem, National Center for Advancing Translational Sciences (NCATS)
RORg inh – qHTS for inhibitors of ROR gamma transcriptional activity. Nuclear receptor ROR-gamma (Mus musculus), P51450. Drosophila S2 Gal4-RORgamma UAS-luciferase reporter, 20 h. Potency, µM (series often up to 53.6 µM), most hits filed as inhibitors. 5.4% of 310,000 active. AID 2551, 2010; note: nearly all actives have a fitted effect of over 60% in size
Target sequence (P51450 whole entry, looked up, the tested form may be a part): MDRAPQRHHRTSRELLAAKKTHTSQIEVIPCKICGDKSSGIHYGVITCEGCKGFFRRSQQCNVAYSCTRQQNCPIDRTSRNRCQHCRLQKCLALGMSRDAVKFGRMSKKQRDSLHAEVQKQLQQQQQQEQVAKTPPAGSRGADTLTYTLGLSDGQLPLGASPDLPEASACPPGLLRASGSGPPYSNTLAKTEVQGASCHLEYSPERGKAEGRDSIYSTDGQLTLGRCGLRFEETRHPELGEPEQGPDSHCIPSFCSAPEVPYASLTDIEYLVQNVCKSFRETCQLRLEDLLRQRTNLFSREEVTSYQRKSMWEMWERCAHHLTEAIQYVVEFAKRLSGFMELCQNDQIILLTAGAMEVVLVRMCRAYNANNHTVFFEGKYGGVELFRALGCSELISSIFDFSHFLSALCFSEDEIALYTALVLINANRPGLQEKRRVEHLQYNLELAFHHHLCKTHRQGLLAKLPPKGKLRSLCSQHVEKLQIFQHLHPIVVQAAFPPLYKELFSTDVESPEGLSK
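Stably transfected Drosophila Schneider cells are the test system, with ROR gamma fused to Gal4 and luciferase under UAS control; luminescence is read after 20 hr of 700 uM copper sulfate induction at ambient temperature.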
VP16 counter – VP16 counterscreen qHTS for inhibitors of ROR gamma transcriptional activity. Drosophila S2 Gal4-VP16 UAS-luciferase, luminescence, 20 h. Potency, µM (doses to about 53.6 µM), hits mostly inhibitors. 3.5% of 310,000 active;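 note: Gal4-VP16 expression switched on by copper sulfate through the metallothionein promoter; nearly all actives have a fitted effect of over 50% in size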
LDHA inh – qHTS assay for inhibitors of human lactate dehydrogenase; L-lactate dehydrogenase A chain (Homo sapiens), P00338; purified LDHA, NADH/diaphorase-resazurin fluorescence; hits give low values; activity change, % (values are at about 110 or 230 µM); 0.15% of 480,000 active; AID 1347041, 2019; in the data active = activity change below about -30%; inconclusive = mostly about -25% to -30%
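Resorufin fluorescence (ex540/em590), read at 0 and 20 min after diaphorase/resazurin addition, reports the NADH left after a 5 min room-temperature reaction of 2 nM human LDH5 with 0.06 mM NADH and 0.2 mM pyruvate.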
DT40 TDP1 CPT – qHTS for Inhibitors of human tyrosyl-DNA phosphodiesterase 1 (TDP1): qHTS in cells in presence of CPT; chicken DT40 Tdp1-/-;hTDP1 cells + 20 nM CPT, ATP luminescence, 48 h; Potency, µM (top dose mostly 46.2 µM), actives largely listed as inhibitors; 12% of 420,000 active; note: nearly all actives have a fitted effect of over 55% in size
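Chicken DT40 Tdp1-/- cells complemented with human TDP1, 400 cells/well, exposed to compounds plus 20 nM camptothecin for at least 48 h at 37 C; viability read as ATP content by CellTiter-Glo luminescence.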
IL-1B inflam inh – qHTS for Inhibitors of Inflammasome Signaling: IL-1-beta AlphaLISA Primary Screen; THP-1 LPS/ATP IL-1B secretion, AlphaLISA, 16 h; hits give low values; activity change, % at 57.5 µM; 4.7% of 360,000 active; AID 743279, 2014; in the data active = activity change below about -50%; inconclusive = mostly about -30% to -49%
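Secreted IL-1B measured by AlphaLISA bead assay after 16 h compound exposure of THP-1 cells; compounds (final up to 57.5 uM) added 1 h before LPS (250 ng/mL) and ATP (1.25 mM) stimulation; lower signal means less secretion.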
DT40 TDP1 no CPT – qHTS for Inhibitors of human tyrosyl-DNA phosphodiesterase 1 (TDP1): qHTS in cells in absence of CPT. 15% of 420,000 active. DT40 Tdp1-/- hTDP1 cells, no CPT, ATP luminescence, 48 h. Potency, µM (titrated, usually from 46.2 µM), most hits filed as inhibitors. AID 686978, 2013; note: nearly all actives have a fitted effect of over 55% in size
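Chicken DT40 Tdp1-/- cells stably complemented with human TDP1 were seeded at 400 cells/well with DMSO in place of 20 nM camptothecin. After compound pinning, cells grew at least 48 hr at 37 °C; viability read by CellTiter-Glo luminescence.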
Numbers stand for hits; n = inactive; u = inconclusive; x = not tested or not shown; ! = not confirmed by another sample; [ ] = another dose, or the depositor's remark. The list is not random: actives were taken first. Their share in the collection is about 18%. Unless noted, calls come from the whole dose curve; as a rule, active = well fitted curve in the direction sought with a large enough effect; inconclusive = small, poorly fitted or top-dose-only effect, or another doubt; inactive = no such curve, though single readings can be large; an effect the other way counts as inactive or inconclusive.

SMILES	RORg inh	VP16 counter	LDHA inh	DT40 TDP1 CPT	IL-1B inflam inh	DT40 TDP1 no CPT
O=C(C[C@@H]1NCCC[C@H]1O)Cn1cnc2cc(Br)c(Cl)cc2c1=O	x	x	x	n	x	n
CN(C)c1ccc(/C=C/c2ccnc3c(O)cccc23)cc1	x	x	n	n	x	10µM
CC1(C)C(O)CC(O)[C@]2(C)C1CC(O)[C@]1(C)C2CC[C@@]2(C)C(c3ccoc3)CC3OC312 (stereo partly specified)	n	n	x	n	x	n
C[C@H](N)[C@@H](O)c1ccccc1	n[2.98 µM]	n	x	x	x	x
Cc1ccccc1-c1nc(CS(=O)CC(=O)N2CCN(c3cc(Cl)ccc3C)CC2)c(C)o1 (stereo unspecified)	x	x	n	16µM	x	13µM
Nc1c(C(=O)NCc2ccco2)c2nc3ccccc3nc2n1Cc1ccc(F)cc1	n	n	n	15µM	u	u
CCCNC(=O)N1[C@H]2CC[C@@H]1C(C(=O)OC)=C(c1cccc(Cl)c1)C2	x	x	n	u	n	u
O=C(c1ccc(Cl)cc1)C1CCCN(Cc2cccc3cccnc23)C1 (stereo unspecified)	u	n	n	23.1µM	-50.2	16.4µM
CN1CC(C(=O)c2ccc(F)cc2)C(c2c(F)cccc2Cl)C1 (stereo unspecified)	n	n[10 µM]	n	n	n	n
CCCCCCC1CC(C)(C(=O)CNc2nncs2)OC1=O (stereo unspecified)	u	n	n	n	n	n
O=C(Nc1ccc(OC(F)(F)F)cc1)c1cccn(Cc2ccccc2Cl)c1=O	x	x	n	n	x	n
COc1ccc(NC(=O)c2oc3ccc(S(=O)(=O)N(C)C4CCCCC4)cc3c2C)cc1	x	x	n	10.3µM	x	8.2µM
Oc1ccc(-[n+]2c(-c3ccccc3)cc(-c3ccccc3)cc2-c2ccccc2)cc1	x	x	n	1.16µM	-95.1	0.651µM
CCBr	n	n	x	x	x	x
C=CCN1CC[C@]23CCCC[C@H]2[C@H]1Cc1ccc(O)cc13	x	x	x	n	x	u
O=C(c1ccc2c(c1)OCO2)C1CCCN(Cc2c(F)cccc2Cl)C1 (stereo unspecified)	n	n	n	n	n	u
CCCCn1c(N)c(N(CCOC)C(=O)CN2CC=C(c3ccccc3)CC2)c(=O)[nH]c1=O	n	n	n	u	n	u
Cc1cccc(C)c1-n1nnnc1C(CCc1ccccc1)N1CCC(n2c(=O)[nH]c3ccccc32)CC1 (stereo unspecified)	x	x	n	5.8µM	n	5.8µM
CC1(C)CN=C(Nc2nc3ccccc3s2)S1	8.91µM	u	n	n	n	u
COc1cc(C)c(CNCCc2c[nH]c3ccccc23)cc1C	n	n	n	8.2µM	-71.8	7.31µM
COc1cccc(CNCCc2cccc(F)c2)c1	x	x	n	x	x	x
Cc1ccc(-c2noc(=O)n2CC(=O)Nc2ccc(S(=O)(=O)NC3CC3)cc2)cc1	n	n	n	u	n	u
CC(C)COC(=O)n1c(=O)oc2cc(S(=O)(=O)N3CCCCC3)ccc21	n	n	n	u	n	u
CCOC(=O)c1ccc(NC(=O)CSc2ccc(-c3cccnc3)nn2)cc1	n	n	n	u	n	u
Cc1nn(-c2ncnc3nc[nH]c23)c2c1C(c1ccc(C(C)C)cc1)SCC(=O)N2 (stereo unspecified)	x	x	n	x	x	x
SMILES	RORg inh	VP16 counter	LDHA inh	DT40 TDP1 CPT	IL-1B inflam inh	DT40 TDP1 no CPT
Fc1ccc(-c2ccc(CNC3CN4CCC3CC4)o2)cc1Cl (stereo unspecified)	x	x	n	x	x	x
CCC(=NC1CC1)c1c(O)n(C2CCCCC2)c(=O)[nH]c1=O	n	n	n	n	n	u
COc1cc2c3cc1Oc1cc(ccc1O)C[C@@H]1c4c(cc(OC)c(O)c4Oc4cccc(c4)C[C@H]3N(C)CC2)CC[N+]1(C)C	n	n	x	x	x	x
Oc1ccc(-c2ccccc2)cc1	x	x	n	x	x	x
CCC(Oc1ccc(Cl)cc1)C(=O)OC1CC2CCC(C1)N2C (stereo unspecified)	x	x	x	13µM	x	10.3µM
CCCCC/C(=N/O)c1c(C)[nH]c2ccccc12	n	n	n	n	-62	u
O=C(Nc1ccc2ccccc2c1)c1nn(C23CC4CC(CC(C4)C2)C3)cc1Br	n	n	n	18.4µM	n	20.6µM
COC(=O)c1cccc(NC(=O)c2ccc(S(=O)(=O)N(C)c3ccccc3OC)cc2)c1	x	x	n	16µM	n	12µM
CCOc1ccc(-n2c(/C=C/c3ccccc3)nc3ccccc3c2=O)cc1	x	x	n	u	x	u
O=C(c1ccccc1F)c1cn(Cc2ccccc2)c2ccccc12	u	n	n	u	n	u
COc1ccc(OCC(=O)N2CCN(Cc3cc(=O)n4nc(-c5ccccc5C)sc4n3)CC2)cc1	x	x	n	14.6µM	x	10.3µM
NC(Cc1ccc(F)cc1)c1csc(Nc2ccccn2)n1 (stereo unspecified)	x	x	n	u	-51	16µM
COC(=O)C1=Nc2ccccc2/C1=C\c1c(O)n(-c2ccc(OC)cc2)c(=O)[nH]c1=O	n	n	-43.4	n	n	u
Nc1cccc(SC2CC(=O)N(c3ccc(Cl)cc3C(=O)c3ccccc3)C2=O)c1 (stereo unspecified)	x	x	n	u	n	20.6µM
O=C1NCc2c1c1c3ccccc3[nH]c1c1[nH]c3ccccc3c21	x	x	n	3.2µM	x	2.8µM
COC(=O)C1=C(c2cccc(Cl)c2)C[C@@H]2CC[C@H]1N2C(=O)NCC1CC1	x	x	n	16.4µM	n	u
C=CCc1ccc(OC)cc1	n	n	n	3.7µM!	n	u
COc1ccc(C#Cc2ccc3c(c2)O[C@H](CN(C)C(C)=O)[C@H](C)CN([C@@H](C)CO)S3(=O)=O)cc1	x	x	n	23.1µM	n	14.6µM
NCCc1ccc(OCc2ccccc2)cc1	x	x	n	x	x	x
Cc1cccc(N2CCN(C(=O)CCS(=O)(=O)c3ccc4c(c3)oc(=O)n4C)CC2)c1C	n	n	n	u	n	u
CC(=O)c1ccc(Oc2ccc(C(=O)c3ccc(C)c(C)c3)cc2[N+](=O)[O-])cc1	n	n	n	8.2µM	n	2.3µM
NC(Cc1ccc(Cl)cc1)c1csc(Nc2ccccn2)n1 (stereo unspecified)	x	x	n	15µM	-66	13µM
